Broadly, the inhibition is the change of the read-out against control, counted positive when it falls.

The results in this text go back to ChEMBL document CHEMBL1961873, “Compounds: GSK PKIS; Assays: Nanosyn kinase panel” (2012).

The target in assay [1] is Platelet-derived growth factor receptor beta (Homo sapiens) (UniProt P09619). To be noted: at 1 µM.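 Note: each value is a mean percent inhibition.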
The target of assay [2] is Tyrosine-protein kinase FRK (Homo sapiens) (UniProt P42685). To be noted: at 0.1 µM.
Assay [3] shares this target. To be noted: at 1 µM.
In assay [4] the target is Protein-tyrosine kinase 2-beta (Homo sapiens) (UniProt Q14289). To be noted: at 0.1 µM.
The target is the same in assay [5]. To be noted: at 1 µM.
The target in assay [6] is Proto-oncogene tyrosine-protein kinase receptor Ret (Homo sapiens) (UniProt P07949). To be noted: at 0.1 µM.
Assay [7] shares this target. To be noted: at 1 µM.
Assay [8] has as its system Proto-oncogene tyrosine-protein kinase receptor Ret (Homo sapiens), P07949 [V804L]. To be noted: at 0.1 µM.
Assay [9] has the same test system. To be noted: at 1 µM.
For assay [10], the system named is Proto-oncogene tyrosine-protein kinase receptor Ret (Homo sapiens), P07949 [Y791F]. To be noted: at 0.1 µM.
Sequence of Proto-oncogene tyrosine-protein kinase receptor Ret (Homo sapiens), P07949 [Y791F] (P07949 whole entry Y791F): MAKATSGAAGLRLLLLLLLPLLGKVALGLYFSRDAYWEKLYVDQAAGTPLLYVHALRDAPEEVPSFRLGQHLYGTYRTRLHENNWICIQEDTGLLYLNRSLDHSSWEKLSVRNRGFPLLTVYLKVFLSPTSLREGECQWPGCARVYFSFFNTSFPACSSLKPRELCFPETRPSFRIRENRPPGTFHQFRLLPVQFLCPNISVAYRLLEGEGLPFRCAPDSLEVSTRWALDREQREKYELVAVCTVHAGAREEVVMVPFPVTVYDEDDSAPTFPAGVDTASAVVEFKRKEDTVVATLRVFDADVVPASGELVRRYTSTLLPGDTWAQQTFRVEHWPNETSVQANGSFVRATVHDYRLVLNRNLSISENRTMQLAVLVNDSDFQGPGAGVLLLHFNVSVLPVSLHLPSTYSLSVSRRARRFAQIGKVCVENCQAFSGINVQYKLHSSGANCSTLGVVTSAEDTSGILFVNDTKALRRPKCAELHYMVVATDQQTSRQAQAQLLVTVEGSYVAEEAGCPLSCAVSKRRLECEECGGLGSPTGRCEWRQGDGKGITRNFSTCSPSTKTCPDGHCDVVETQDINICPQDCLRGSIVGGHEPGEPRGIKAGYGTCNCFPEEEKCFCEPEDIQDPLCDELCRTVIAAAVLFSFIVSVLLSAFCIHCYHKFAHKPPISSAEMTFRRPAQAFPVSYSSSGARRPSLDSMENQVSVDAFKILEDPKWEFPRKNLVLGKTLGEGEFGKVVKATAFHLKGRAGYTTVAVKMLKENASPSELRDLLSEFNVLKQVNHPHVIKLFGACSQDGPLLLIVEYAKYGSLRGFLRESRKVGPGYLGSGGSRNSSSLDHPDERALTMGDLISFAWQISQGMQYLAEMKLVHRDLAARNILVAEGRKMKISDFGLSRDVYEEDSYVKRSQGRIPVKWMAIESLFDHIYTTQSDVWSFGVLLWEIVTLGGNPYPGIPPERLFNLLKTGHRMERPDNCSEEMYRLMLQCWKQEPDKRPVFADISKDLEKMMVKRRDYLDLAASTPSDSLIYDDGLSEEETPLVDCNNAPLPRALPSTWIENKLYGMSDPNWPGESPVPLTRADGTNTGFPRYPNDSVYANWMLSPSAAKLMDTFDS

Sequence of Proto-oncogene tyrosine-protein kinase receptor Ret (Homo sapiens) (P07949 whole entry): as the sequence (P07949 whole entry Y791F) above, with F791Y counted along it
Sequence of Tyrosine-protein kinase FRK (Homo sapiens) (P42685 whole entry): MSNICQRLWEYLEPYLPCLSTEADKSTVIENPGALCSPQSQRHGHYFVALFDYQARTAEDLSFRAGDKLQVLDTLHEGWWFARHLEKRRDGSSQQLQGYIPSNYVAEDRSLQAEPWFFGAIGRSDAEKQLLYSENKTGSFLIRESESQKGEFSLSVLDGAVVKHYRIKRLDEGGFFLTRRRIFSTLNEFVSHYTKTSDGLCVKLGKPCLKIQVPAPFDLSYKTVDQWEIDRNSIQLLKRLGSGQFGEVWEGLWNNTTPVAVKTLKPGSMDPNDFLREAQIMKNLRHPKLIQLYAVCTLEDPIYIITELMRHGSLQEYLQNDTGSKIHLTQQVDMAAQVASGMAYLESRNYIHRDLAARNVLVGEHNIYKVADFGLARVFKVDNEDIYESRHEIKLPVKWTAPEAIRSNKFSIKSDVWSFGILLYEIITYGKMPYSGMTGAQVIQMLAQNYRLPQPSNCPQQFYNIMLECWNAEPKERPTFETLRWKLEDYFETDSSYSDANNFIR
Sequence of Protein-tyrosine kinase 2-beta (Homo sapiens) (Q14289 whole entry, looked up): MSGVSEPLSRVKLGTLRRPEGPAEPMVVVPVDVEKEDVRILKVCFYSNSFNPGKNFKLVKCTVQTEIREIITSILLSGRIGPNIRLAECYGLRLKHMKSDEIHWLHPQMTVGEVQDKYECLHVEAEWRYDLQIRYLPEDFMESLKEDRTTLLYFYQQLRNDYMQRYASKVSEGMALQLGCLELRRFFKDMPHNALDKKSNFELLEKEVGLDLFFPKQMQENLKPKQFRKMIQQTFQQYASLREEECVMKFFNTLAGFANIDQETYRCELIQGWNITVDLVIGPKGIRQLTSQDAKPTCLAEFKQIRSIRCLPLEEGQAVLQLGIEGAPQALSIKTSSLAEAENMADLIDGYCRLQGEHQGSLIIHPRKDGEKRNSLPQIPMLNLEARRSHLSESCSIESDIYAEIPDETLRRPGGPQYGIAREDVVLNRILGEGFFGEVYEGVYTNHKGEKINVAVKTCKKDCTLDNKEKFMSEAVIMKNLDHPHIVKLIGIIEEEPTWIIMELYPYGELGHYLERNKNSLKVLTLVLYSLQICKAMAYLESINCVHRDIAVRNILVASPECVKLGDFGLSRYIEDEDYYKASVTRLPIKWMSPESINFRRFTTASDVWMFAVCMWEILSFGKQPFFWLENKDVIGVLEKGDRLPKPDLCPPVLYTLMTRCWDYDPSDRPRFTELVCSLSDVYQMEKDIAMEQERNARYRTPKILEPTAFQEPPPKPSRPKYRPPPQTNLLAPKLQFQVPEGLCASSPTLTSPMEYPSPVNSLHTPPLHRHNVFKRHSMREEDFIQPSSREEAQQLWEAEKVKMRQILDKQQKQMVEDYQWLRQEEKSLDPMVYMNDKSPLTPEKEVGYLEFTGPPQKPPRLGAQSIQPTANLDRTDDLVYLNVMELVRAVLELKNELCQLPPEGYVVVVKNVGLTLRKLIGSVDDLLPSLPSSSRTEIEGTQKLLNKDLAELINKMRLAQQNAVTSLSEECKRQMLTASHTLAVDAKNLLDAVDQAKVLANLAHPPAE
Sequence of Proto-oncogene tyrosine-protein kinase receptor Ret (Homo sapiens), P07949 [V804L] (P07949 whole entry V804L): as the sequence (P07949 whole entry Y791F) above, with F791Y, V804L counted along it
Sequence of Platelet-derived growth factor receptor beta (Homo sapiens) (P09619 whole entry): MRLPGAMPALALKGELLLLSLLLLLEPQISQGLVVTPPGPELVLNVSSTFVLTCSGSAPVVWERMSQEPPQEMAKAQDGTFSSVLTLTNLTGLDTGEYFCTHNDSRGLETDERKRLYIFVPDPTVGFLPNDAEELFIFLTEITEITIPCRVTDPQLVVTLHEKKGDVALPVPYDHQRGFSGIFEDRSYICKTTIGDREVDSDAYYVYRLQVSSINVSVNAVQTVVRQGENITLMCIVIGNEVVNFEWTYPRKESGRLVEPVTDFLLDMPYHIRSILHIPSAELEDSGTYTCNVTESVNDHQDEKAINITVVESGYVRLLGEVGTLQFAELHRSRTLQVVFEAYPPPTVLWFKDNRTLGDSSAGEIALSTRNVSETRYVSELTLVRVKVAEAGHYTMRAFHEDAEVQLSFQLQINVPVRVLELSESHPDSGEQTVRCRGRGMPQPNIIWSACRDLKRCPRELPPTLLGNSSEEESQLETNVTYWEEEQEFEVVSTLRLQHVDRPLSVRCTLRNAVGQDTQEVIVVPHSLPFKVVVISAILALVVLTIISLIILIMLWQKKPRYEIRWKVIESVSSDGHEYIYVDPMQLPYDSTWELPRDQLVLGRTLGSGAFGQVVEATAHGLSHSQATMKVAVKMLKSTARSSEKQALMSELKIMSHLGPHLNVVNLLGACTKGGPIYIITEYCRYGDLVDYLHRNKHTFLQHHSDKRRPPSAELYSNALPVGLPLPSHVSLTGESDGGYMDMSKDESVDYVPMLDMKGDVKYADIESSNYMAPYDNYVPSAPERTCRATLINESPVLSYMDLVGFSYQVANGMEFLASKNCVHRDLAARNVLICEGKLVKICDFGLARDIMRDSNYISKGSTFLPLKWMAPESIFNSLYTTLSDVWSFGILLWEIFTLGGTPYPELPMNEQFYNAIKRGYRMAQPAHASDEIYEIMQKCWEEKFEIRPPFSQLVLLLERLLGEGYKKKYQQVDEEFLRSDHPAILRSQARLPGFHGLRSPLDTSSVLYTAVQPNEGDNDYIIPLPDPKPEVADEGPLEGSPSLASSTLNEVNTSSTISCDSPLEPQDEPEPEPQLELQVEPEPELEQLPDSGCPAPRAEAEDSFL

For the compound `COc1ccc(-c2nn3ncccc3c2-c2ccnc(Nc3ccc(Cl)c(C(F)(F)F)c3)n2)cc1`, the inhibition in assay [1] turned out to be 5.76%; in assay [2], 1.65%; in [3], 0.79%; in [4] it was 5.54%; in assay [5] it was 10.5%; in assay [6], 2.17%. In addition, the inhibition was -0.91% in assay [7], 2.33% in assay [8], 6.71% in [9] and 2.51% in assay [10].

For the compound `CCn1c(-c2nonc2N)nc2cncc(C(=O)N3CCNCC3)c21`, the inhibition in assay [1] was 4.8%; in assay [2], 3.81%; in assay [3], 4.59%; in assay [4], 4.67%; in assay [5] it was 9.07%; in [6], 4.73%. Also, the inhibition in assay [7] is 6.87%; in assay [8] it was 3.5%; in assay [9], 6.04%; in assay [10], 5.85%.

Take `CCn1c(-c2nonc2N)nc2cncc(C(=O)N3CC[C@H](N)C3)c21`: the inhibition in assay [1] was found to be 10.7%; in assay [2] it was 3.16%; in [3], 2.04%; in [4] it was 10.8%; in assay [5], 7.69%; in assay [6], 5.56%. For the same compound, the inhibition in [7] was 4.11%; in [8] it was 3.46%; in assay [9], 4.03%; in [10], 4.17%.

Turning to `CN(C)c1cc2c(Nc3ccc4nc(Cc5ccccc5)[nH]c4c3)ncnc2cn1`, the inhibition was 12.1% in [1]; -0.33% in [2]; 3.88% in [3]; 15.7% in assay [4]; 11.8% in assay [5]; 7.21% in assay [6]. In addition, the inhibition in assay [7] worked out at 13.2%; in assay [8], 3.89%; in [9], 7.59%; in assay [10], 6.91%.

For `O=C1Nc2ccc(C(=O)c3ccco3)cc2C1=Cc1cc(Cl)c(O)c(Cl)c1`, the inhibition in [1] worked out at 18.5%; in [2] it was 1.7%; in assay [3] it was 7.16%; in [4] it was 15%; in assay [5], 34.6%; in assay [6], 19.6%. The inhibition in assay [7] was 58.1%; in assay [8], 38.4%; in assay [9], 74.7%; in assay [10], 16%.

Consider `Fc1cccc(COc2ccc(Nc3ncnc4sc(-c5cccs5)cc34)cc2Cl)c1`, for which the inhibition was 4.24% in assay [1]; 1.12% in [2]; 2.35% in assay [3]; -5.04% in assay [4]; 3.37% in assay [5]; 3.97% in assay [6]. Also, the inhibition in [7] came to 0.68%; in assay [8], 0.76%; in assay [9], 2.26%; in [10] it was 1.05%.

Consider `CCn1c(-c2nonc2N)nc2c(N3CCCC3)nccc21`, for which the inhibition is 8.55% in [1]; -0.17% in assay [2]; 0% in [3]; 1.2% in assay [4]; -3.88% in [5]; 4.49% in assay [6]. In addition, the inhibition in [7] is 20.8%; in assay [8] it was 0.68%; in [9], -0.73%; in assay [10], 0%.

`CS(=O)(=O)CCN(CC#N)Cc1ccc(-c2ccc3ncnc(Nc4ccc(OCc5cccc(F)c5)c(Cl)c4)c3c2)o1`: the inhibition in assay [1] worked out at 6.45%; in [2] it was 1.47%; in [3], 2.48%; in assay [4], 3.85%; in [5], 9.33%; in [6], 0.24%. Moreover, the inhibition in assay [7] is 2.76%; in [8], 1.02%; in assay [9], 3.35%; in [10] it was 2.36%.

On to `CC1=C(C(=O)Nc2ccc3[nH]ncc3c2)C(c2ccc3ccccc3c2)CC(=O)N1` (stereo not given), for which the inhibition in assay [1] came to 13.7%; in assay [2], 2.73%; in assay [3], 17.3%; in assay [4], 3.97%; in assay [5], 7.64%; in assay [6] it was 20.4%. Besides, the inhibition in assay [7] came to 65.8%; in assay [8], 12.4%; in [9], 53.2%; in [10] it was 20.1%.

In the case of `O=C(Nc1n[nH]c2nc(-c3ccco3)c(Br)cc12)C1CC1`, the inhibition in assay [1] is 6.81%; in assay [2] it was 1.22%; in assay [3], 4.35%; in assay [4], -1.24%; in assay [5], 3.71%; in assay [6], 6.36%. Also, the inhibition is 4.7% in assay [7], 4.14% in assay [8], 0.95% in [9] and 4.67% in assay [10].

Regarding `COc1cccc(-n2ncc3c(N/N=C/c4cccc(F)c4)ncnc32)c1`, the inhibition worked out at 51.1% in assay [1]; 1.84% in assay [2]; 2.7% in assay [3]; 9.51% in [4]; 9.99% in [5]; 2.64% in assay [6]. Further, the inhibition is 18.3% in assay [7], 3.55% in assay [8], 9.3% in assay [9] and 4.94% in assay [10].

For the compound `Cc1nn(C)c2cc(N(C)c3ccnc(Nc4cccc(S(N)(=O)=O)c4)n3)ccc12`, the inhibition in assay [1] came to 61.6%; in [2], 3.71%; in assay [3] it was 11.6%; in [4] it was 9.35%; in assay [5], 17.8%; in assay [6], 11.9%. The inhibition worked out at 39% in assay [7], 5.4% in [8], 34.2% in [9] and 12.6% in assay [10].

With `Nc1ncnc2occ(-c3ccc(NC(=O)Nc4cc(C(F)(F)F)cc(C(F)(F)F)c4)cc3)c12`, the inhibition was 81.5% in assay [1]; 1.36% in [2]; 4.51% in [3]; 8.32% in assay [4]; 19.4% in assay [5]; 76.4% in assay [6]. Also, the inhibition in assay [7] was 81.4%; in assay [8], 38.4%; in assay [9], 77%; in assay [10] it was 60.7%.

Turning to `Cn1cc(C=C2C(=O)Nc3cccnc32)c2ccccc21`, the inhibition in [1] came out at 42%; in assay [2], 0.71%; in assay [3] it was 3.75%; in assay [4], 5.59%; in assay [5] it was 25.2%.

With `NCc1ccc(-c2nc(-c3ccc(Cl)c(O)c3)c(-c3ccncc3)[nH]2)cc1`, the inhibition in assay [1] is 31%; in [2], 5.22%; in assay [3], 35.3%; in assay [4], 3.97%; in assay [5], -0.14%; in assay [6], 47.6%. Moreover, the inhibition in assay [7] is 76.6%; in assay [8], 1.17%; in assay [9], 7.47%; in assay [10], 39.5%.

Regarding `COc1cc(C=NNc2ncnc3c2cnn3-c2ccccc2)ccc1O`, the inhibition in assay [1] was 68.9%; in [2], 0.86%; in [3] it was 3.44%; in assay [4], 4.69%; in assay [5] it was 14.2%; in assay [6] it was 43.5%. In addition, the inhibition was 80.6% in assay [7], 13.6% in [8], 46.3% in assay [9] and 36.3% in [10].

Consider `CS(=O)(=O)CCNCc1ccc(-c2ccc3ncnc(Nc4ccc(OCc5cccc(F)c5)c(C(F)(F)F)c4)c3c2)o1`, for which the inhibition in assay [1] is 1.85%; in [2], 2.17%; in assay [3] it was 3.48%; in assay [4], 9.54%; in assay [5], 10.4%; in assay [6] it was 6.1%. Also, the inhibition in assay [7] amounted to 3.78%; in assay [8] it was 1.9%; in assay [9], 4.58%; in assay [10], 2.66%.
